Source: PubChem BioAssay (several laboratories)
CCHFV vOTU inh: CCHFV vOTU protease inhibitors, primary screen, biochemical, Pep-AMC substrate, fluorescence. Crimean-Congo hemorrhagic fever virus L polyprotein viral ovarian tumor (vOTU) protease …. inhibition, % at 11.5 µM. actives 0.55% (n = 370,000). AID 651958, 2012; in the data active = inhibition above about 30%
PrPC TRFRET: inhibitors of human cell surface prion protein PrPC, primary screen, cell-based, TR-FRET; Major prion protein (Homo sapiens), P04156; TR-FRET read-out; inhibition, % at 13.8 µM; actives 0.43% (n = 370,000); in the data active = inhibition above about 24%
Vc quorum ag-1: inducers of Vibrio cholerae quorum light production without autoinducers, primary screen, BH1578 luxS cqsA deficient, single point. V. cholerae BH1578 lux reporter, luminescence, 6 h. activation, % at 18.7 µM. actives 0.16% (n = 350,000); in the data active = activation mostly above about 9.7%, no sharp cut-off
Y pestis TopoI: Yersinia pestis topoisomerase I inhibitors, primary screen, biochemical, cleavage product accumulation, plate reader, single point; DNA topoisomerase I (Yersinia pestis CO92); Y. pestis Topo-I cleavage product accumulation; activity, % at 10 µM; actives 0.064% (n = 360,000); in the data active = activity above about 50%, passing the limit was not always enough
MazF activator: activators of E. coli MazEF toxin-antitoxin RNase, primary screen, biochemical, fluorescence, uHTS. Endoribonuclease toxin MazF (Escherichia coli (strain K12)), P0AE70. FAM/BHQ RNA-DNA oligo cleavage fluorescence, 5 h. activation, % at 20 µM. actives 0.32% (n = 350,000); in the data active = activation above about 50%
Target sequence (P0AE70 whole entry, looked up): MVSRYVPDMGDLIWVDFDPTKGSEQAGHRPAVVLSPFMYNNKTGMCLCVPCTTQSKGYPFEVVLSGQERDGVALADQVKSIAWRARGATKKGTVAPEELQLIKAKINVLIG
DUSP3 inh: VHR1 phosphatase inhibitors, primary screen, biochemical, absorbance, uHTS; AID 1654, 2009; inhibition, % at 13.3 µM; actives 0.52% (n = 290,000); recombinant VHR phosphatase, pNPP absorbance; in the data active = inhibition above about 50%
Target sequence (P51452 whole entry, looked up): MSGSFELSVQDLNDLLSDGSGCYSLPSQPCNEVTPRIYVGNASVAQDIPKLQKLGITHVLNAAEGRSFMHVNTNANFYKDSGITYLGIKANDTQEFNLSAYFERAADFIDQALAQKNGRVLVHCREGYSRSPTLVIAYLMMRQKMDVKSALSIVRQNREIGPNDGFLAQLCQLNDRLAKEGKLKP
Vc quorum ag-2: V. cholerae lux activation without autoinducers – BH1578 luxS cqsA deficient, cherry-pick, plate reader, dose response; shares compounds with Vc quorum ag-1; V. cholerae BH1578 lux reporter, luminescence, 6 h; activation, % at 50 µM; 620 tested, under 10 active; AID 602243, 2012; call rule not given here
HeLa 24h tox: HeLa cell cytotoxicity, dose response, cytotoxicity control, 24 h, dry powder | shares compounds with Vc quorum ag-1 | HeLa viability, CellTiter-Glo ATP luminescence | activity change, negative = cytotoxicity, % at 35 µM | 25 tested, under 10 active | AID 624140, 2012;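 active = signal drop with fitted half-maximal concentration at or below twice the highest valid dose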
Of the large screens only hits and unclear results are named; the others gave an inactive call (follow-up assays come after a bar, where shown). An excerpt weighted towards active compounds, which were near 1.8% of everything screened.

C[C@H]1CN([C@@H](C)CO)C(=O)c2cccc(NC(=O)C3CC3)c2O[C@H]1CN(C)S(=O)(=O)c1cccs1	none (no result: DUSP3 inh) | Vc quorum ag-2 inactive
Cc1nnc2n(-c3ccccc3)c(=O)c3c4c(sc3n12)CCCC4	none
COc1ccc2[nH]c(=O)c(CN(C(=O)c3cccnc3)c3ccc(C)cc3)cc2c1	none | Vc quorum ag-2 inactive
CCOCCCNC(=O)C(NC(=O)c1cnccn1)c1ccc(C)cc1 (centres undefined)	Vc quorum ag-1 27.8 | Vc quorum ag-2 inactive
O=C(CC(Nc1ccccc1)c1ccccc1)C1CC1 (centres undefined)	none
COc1cc(SC)ccc1C(=O)OCC(=O)NCC(C)C	Vc quorum ag-1 67.0 | Vc quorum ag-2 inactive
CC(NCc1ccco1)C(=O)N1CCCN(C)CC1 (centres undefined)	none (no result: Vc quorum ag-1, Y pestis TopoI, MazF activator, DUSP3 inh)
CCOc1ccc(C(CC(=O)O)NC(=O)c2sc3ccccc3c2Cl)cc1 (centres undefined)	none
COC(=O)[C@@]12C[C@@H](CC(=O)N3CCOCC3)C(=O)N(Cc3ccccc3)C1=CCC(C)(C)C2	none (no result: Vc quorum ag-1, Y pestis TopoI, MazF activator, DUSP3 inh)
COCCN(C(=O)C1CCC1)c1nnc(-c2cccnc2)s1	none | Vc quorum ag-2 inactive
CCC(=O)c1ccc(N2CCCCCC2)c(F)c1	Vc quorum ag-1 43.5 | Vc quorum ag-2 inactive
CCOc1ccc(S(=O)(=O)N2CCN(CC(O)COc3cccc([N+](=O)[O-])c3)CC2)cc1 (centres undefined)	none
COC(=O)c1cc(-c2cccc(OCc3ccccc3)c2)c(=O)n2c1CCC2	none (no result: Vc quorum ag-1, Y pestis TopoI, MazF activator, DUSP3 inh)
Cc1ccc(NC(=O)N2CCCC2C(=O)NCc2ccc3c(c2)OCO3)cc1 (centres undefined)	none
COc1ccc(CCNC(=O)c2ccc(Cl)cc2Cl)cc1	Vc quorum ag-1 27.8 | Vc quorum ag-2 inactive
CCOC(=O)c1sc2cc([N+](=O)[O-])cc(SCCO)c2c1N	Vc quorum ag-1 22.8 | Vc quorum ag-2 inactive
CC(=O)c1c(N2CCC(C(N)=O)CC2)nc(=S)n(-c2ccccc2)c1C	none | Vc quorum ag-2 inactive
O=C(NCc1ccc2c(c1)OCO2)C1CCCN1C(=O)Nc1cccc(Cl)c1 (centres undefined)	Vc quorum ag-1 5.6 | Vc quorum ag-2 inactive
O=C(O)c1cn[nH]c1-n1cnnn1	none | Vc quorum ag-2 inactive
Cc1nc(=O)c(-c2ccccc2)c(C)n1CCCCCC(=O)O	Vc quorum ag-1 16.7 | Vc quorum ag-2 inactive
CCC(C)n1cnc2c(=O)oc3ccccc3c21 (centres undefined)	Vc quorum ag-1 114.0 | Vc quorum ag-2 inactive
COc1ccc(-c2nnc3c4ccccc4c(C)nn23)cc1	none | Vc quorum ag-2 inactive
COc1ccc(S[C@]2(C(=O)N3CCOCC3)CC(=O)N(P(=O)(OC)OC)[C@@H]2c2ccc(OC)cc2)cc1	none (no result: Vc quorum ag-1, Y pestis TopoI, MazF activator, DUSP3 inh)
COC(=O)[C@]12C[C@H](CC(=O)N3CCSCC3)C(=O)N(Cc3ccc(Cl)cc3Cl)C1=C[C@H](C1CCCC1)O[C@@H]2C	none (no result: Vc quorum ag-1, Y pestis TopoI, MazF activator, DUSP3 inh)
O=c1ncn(-c2cccc(Cl)c2)c2ccccc12	Vc quorum ag-1 active (no result: DUSP3 inh) | Vc quorum ag-2 inactive | HeLa 24h tox inactive
CC1CCCCC12NC(=O)N(CC(=O)N(C)Cc1nc3ccccc3c(=O)[nH]1)C2=O (centres undefined)	none (no result: DUSP3 inh)
CCOc1ccc(S(=O)(=O)N(CCO)CCO)cc1-c1nc2c(C(C)(C)C)nn(C)c2c(=O)[nH]1	none | Vc quorum ag-2 inactive
Cc1nn(-c2ccccc2)c(C)c1NC(=O)COC(=O)c1cc(Br)ccc1O	none (no result: DUSP3 inh) | Vc quorum ag-2 inactive
CCCCN(Cc1nc2ccccc2c(=O)[nH]1)C(=O)CN1C(=O)NC2(CCCCC2)C1=O	Vc quorum ag-1 109.9 (no result: DUSP3 inh) | Vc quorum ag-2 inactive
Cc1noc(C)c1NC(=O)Nc1cccc2c1O[C@H](CN(C)S(=O)(=O)c1cccs1)[C@@H](C)CN([C@H](C)CO)C2=O	none (no result: DUSP3 inh) | Vc quorum ag-2 inactive
Cc1noc(C)c1S(=O)(=O)N1CCCC(C(=O)NCCC2=CCCCC2)C1 (centres undefined)	Vc quorum ag-1 20.0 | Vc quorum ag-2 inactive
O=C(Oc1ccc(=O)n(-c2ccccc2)n1)c1cccc(Cl)c1	Vc quorum ag-1 25.0 | Vc quorum ag-2 inactive
CN1CCc2nc(SCC(=O)Nc3cccc(F)c3)c(C#N)c(-c3cccs3)c2C1	none
O=C(NCCN1C(=O)S/C(=C\c2ccc(OC(F)F)cc2)C1=O)C1=COCCO1	none (no result: CCHFV vOTU inh, PrPC TRFRET, DUSP3 inh)
COc1ccc(S(=O)(=O)Nc2nc3c(s2)C(=O)CC(C)(C)C3)cc1	none
COc1ccc(CNC(=O)c2cc(-n3cnnc3)ccc2Cl)cc1	Vc quorum ag-1 25.0 | Vc quorum ag-2 inactive
CC1CCCCC1NC(=O)COC(=O)c1ccccc1NC(=O)c1ccco1 (centres undefined)	Vc quorum ag-1 21.3 | Vc quorum ag-2 inactive
CC(C)(C)c1ccc(OCC(O)CN(CCO)CC(O)Cn2ccc3ccccc32)cc1 (centres undefined)	none
COc1ccc(N/C=C\C(=O)c2ccc(Br)cc2)cc1OC	none
Cc1cccc(NS(=O)(=O)c2csc(C(N)=O)c2)c1	none
COc1cc(C(N)=O)cc(Br)c1OC	Vc quorum ag-1 25.0 | Vc quorum ag-2 inactive
O=C(c1cc(-c2cccs2)nn1-c1ccccc1)N1CCN(S(=O)(=O)c2ccccc2)CC1	none (no result: DUSP3 inh) | Vc quorum ag-2 inactive
Cn1c(Cn2cnc(Cl)c2Cl)nc2ccccc21	Vc quorum ag-1 16.7 | Vc quorum ag-2 inactive
CCn1c(CC(=O)Nc2cccc(Cl)c2Cl)nnc1SCCOc1ccc(OC)cc1	none (no result: CCHFV vOTU inh, PrPC TRFRET, Vc quorum ag-1) | Vc quorum ag-2 inactive | HeLa 24h tox inactive
Brc1ccc(C2=Nn3c(nnc3-c3n[nH]c4c3CCC4)SC2)cc1	Vc quorum ag-1 25.0 | Vc quorum ag-2 inactive
Cc1ccc(S(=O)(=O)N2[C@@H](c3ccccc3)C(C(=O)O)=CC[C@H]2c2ccc3c(c2)OCO3)cc1	none (no result: DUSP3 inh)
O=C(NCc1ccccc1F)C(=O)NCC1CCCN1S(=O)(=O)c1ccccc1 (centres undefined)	none (no result: DUSP3 inh) | Vc quorum ag-2 inactive
C=CCn1c(NCc2ccccc2)nc2ccccc21	Vc quorum ag-1 16.7 | Vc quorum ag-2 inactive
COc1ccc(CNS(=O)(=O)c2ccc(OC)cc2)cc1	none
O=C(NCCc1ccccc1F)C1CCC(=O)N(CCCN2CCCC2=O)C1 (centres undefined)	none
COc1ccc(OC)c(C(c2c(C)[nH][nH]c2=O)c2c(C)[nH][nH]c2=O)c1	none (no result: DUSP3 inh)
NS(=O)(=O)c1ccc(NC(=O)CSc2ncnc3ccccc23)cc1	none
O=S(=O)(Cc1ccc(Cl)cc1)N1CCN(Cc2ccccc2)CC1	Vc quorum ag-1 122.4 (no result: CCHFV vOTU inh, PrPC TRFRET) | Vc quorum ag-2 inactive
